# Screens as filed in PubChem.
# Most compounds without a hit are left out; they make up all but 1.8% or so of the library.
# LANA-H2B inh – blocks KSHV LANA binding to histone H2A/H2B. Q9QR71. cell-free LANA-H2A/H2B peptide, fluorescence polarization. inhibition, % (test concentration not listed). 320,000 tested, 0.6% active. AID 2629; in the data active = inhibition mostly above about 10%, no sharp cut-off; inactive = mostly below about 6.7%
# HDAC3 inhib – inhibitors of human histone deacetylase 3; O15379; recombinant HDAC3, fluorogenic peptide/trypsin coupled, fluorescence; inhibition, % at 8.3 µM; 320,000 tested, 0.15% active; in the data active = inhibition above about 26%, passing the limit was not always enough; inconclusive = no clear call, values can overlap the other calls
# VLA-4 inh – inhibition in a human VLA-4 binding assay | P13612 | VLA-4 expressing cells, ligand binding flow cytometry | inhibition, % (about 7 µM as worked out from the volumes in the protocol) | 330,000 tested, 0.2% active | AID 2557
# GRK2 inh – human GRK2 inhibition via aptamer displacement; P25098; bead flow cytometry, FAM-aptamer displacement from GRK2; inhibition of aptamer binding, % at 10 µM; 330,000 tested, 0.59% active; AID 488847;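 active = inhibition of aptamer binding above 40%, roughly 3 SD of noise, on plates passing a quality check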;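 note: median bead fluorescence of bound FAM aptamer so fluorescent compounds give negative values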
# Target sequence (P25098 whole entry, looked up): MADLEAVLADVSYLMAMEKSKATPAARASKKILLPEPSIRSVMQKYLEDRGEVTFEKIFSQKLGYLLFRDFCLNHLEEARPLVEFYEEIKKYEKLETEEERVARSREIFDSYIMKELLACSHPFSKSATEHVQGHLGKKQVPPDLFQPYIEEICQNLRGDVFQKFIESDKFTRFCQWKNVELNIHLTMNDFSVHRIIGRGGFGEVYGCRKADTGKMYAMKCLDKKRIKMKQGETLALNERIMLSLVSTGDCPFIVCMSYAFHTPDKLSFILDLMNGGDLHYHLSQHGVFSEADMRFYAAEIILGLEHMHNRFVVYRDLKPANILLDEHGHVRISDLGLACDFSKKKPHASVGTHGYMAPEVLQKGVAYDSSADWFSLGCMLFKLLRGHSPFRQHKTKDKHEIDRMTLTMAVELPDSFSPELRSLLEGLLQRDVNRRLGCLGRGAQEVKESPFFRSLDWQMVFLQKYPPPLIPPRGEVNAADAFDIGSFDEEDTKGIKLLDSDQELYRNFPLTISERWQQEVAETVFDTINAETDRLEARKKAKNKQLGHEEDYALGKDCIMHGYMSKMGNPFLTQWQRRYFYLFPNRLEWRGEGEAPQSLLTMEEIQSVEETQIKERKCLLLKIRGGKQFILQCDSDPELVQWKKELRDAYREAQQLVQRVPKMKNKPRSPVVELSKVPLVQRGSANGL
# PKD1 inh – inhibitors of human PKD1 kinase; Q15139; PKD1 kinase fluorescence polarization assay; inhibition, % (concentration not given with the values); 200,000 tested, 0.056% active
# DSG3 Ab inh – blocks pemphigus antibody binding to human desmoglein-3 | P32926 | DSG3-coupled beads, scFv-anti-DSG3-GFP binding, flow cytometry; stronger effect = lower value | binding (percent of control), % at 10 µM | 310,000 tested, 0.48% active;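 active = binding more than 3 SD below its plate's average and above zero; inconclusive = below that plate limit but binding exactly zero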;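 note: hits lower antibody fragment binding to DSG3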
# PKD FP artifact – FP interference, PKD inhibitor counter-screen. AID 1315. shares compounds with PKD1 inh. PKD1 FP assay interference counter-screen, fluorescence polarization. 85 tested, under 10 active. inhibition, % at 10 µM; call rule not given here
# Starred values were filed as active, the others as inactive; ? = inconclusive; . = no result shown. Cut-off read from the data, not from the text of the source, unless noted: active = inhibition above about 50%; inactive = the rest.
SMILES,LANA-H2B inh,HDAC3 inhib,VLA-4 inh,GRK2 inh,PKD1 inh,DSG3 Ab inh,PKD FP artifact
COc1ccc(CNC(=O)c2ccc(Cl)c(NC3=NC4CS(=O)(=O)CC4S3)c2)cc1 (stereo unspecified),-4,.,2,0,.,68*,.
O=C(Nc1ccsc1C(=O)NC1CC1)c1ccccc1,4,-11,-4,0,50*,.,-10
O=C(CCc1nc2sc3c(c2c(=O)[nH]1)CCCC3)NCCOc1ccccc1,-5,2,-1,0,.,108,.
Cc1ccc(Nc2nnc(SCc3nc4ccccc4c(=O)[nH]3)s2)cc1,2,-14,5,0,-2,88,.
CC(=O)Nc1nnc(S(N)(=O)=O)s1,2,4,21,0,-2,108,.
O=C(Nc1cccc([N+](=O)[O-])c1)C12CC3CC(C1)CC(n1cnc([N+](=O)[O-])n1)(C3)C2,-2,2,5,0,62*,.,0
NC(=NCCc1c[nH]c2ccccc12)NS(=O)(=O)c1cc(F)ccc1F,2,1,4,0,52*,104,-15
CC(C)CN(C(=O)COC(=O)c1c2c(nc3ccccc13)CCC2)c1c(N)n(Cc2ccccc2)c(=O)[nH]c1=O,1,5,3,1,.,96,.
CCOC(=O)c1[nH]c2cc(OC)c(OC)cc2c1NC(=O)CN1CCN(C)CC1,.,.,.,.,76*,.,-2
CCCCOc1ccc(/C=N/NC(=S)Nc2cc(C)ccc2C)cc1,0,-2,-21,0,-7,98,.
CCn1nc(C(=O)Nc2cccc3ccccc23)c(Cl)c1Cl,-7,3,7,0,5,.,.
Cn1c(OCc2cccnc2)nc2c1c(=O)n(Cc1ccc(Br)cc1)c(=O)n2C,3,15,-8,2,97*,100,-4
COc1cc(SC)ccc1C(=O)Nc1c(C)cccc1C,0,1,6,0,3,118,.
O=C(OCC(=O)N1CCCC1)c1cc(Br)ccc1Cl,4,-1,10,0,1,104,.
COC(=O)c1cccc2c1-c1ccccc1/C2=N/O,0,1,-4,0,70*,108,-19
C/C(=N\OC(=O)c1cccc(C(F)(F)F)c1)c1sc(-c2ccccc2)nc1C,-3,-2,2,0,-20,78*,.
CN1/C(=C\C=C(C#N)C#N)C(C)(C)c2ccccc21,45*,-5,2,0,-1,.,.
COc1ccc2nc3sc(C(=O)NCCCN4CCc5ccccc5C4)cc3cc2c1,-1,4,-18,0,56*,103,-17
CSc1nc(N(C)CCO)c2sc3nc(-c4ccco4)c4c(c3c2n1)CCC4,-3,-4,-11,0,7,102,.
Cc1cc(C)n(CC(=O)O)c(=O)c1[N+](=O)[O-],6,1,10,3,0,110,.
CSCCC(N=C(NS(=O)(=O)c1ccccc1)c1ccccc1)C(=O)O (stereo unspecified),-1,.,3,0,.,108,.
CCN(C(=O)COC(=O)CNS(=O)(=O)c1ccc(SC)c([N+](=O)[O-])c1)C1CCCCC1,4,3,5,3,.,120,.
COc1cccc(N2CC(O)Cn3c2nc2c3c(=O)[nH]c(=O)n2C)c1 (stereo unspecified),-2,3,4,0,.,96,.
O=C(O)c1ccccc1C(=O)NCc1ccccc1,0,-1,-1,0,5,100,.
Cc1ccc(C(=O)n2c(=S)nc3ccccn32)cc1,.,.,.,.,0,.,.
SMILES,LANA-H2B inh,HDAC3 inhib,VLA-4 inh,GRK2 inh,PKD1 inh,DSG3 Ab inh,PKD FP artifact
CC(=O)c1ccc(N(CC(=O)NC2CCCCC2)C(=O)CNC(=O)c2ccco2)cc1,4,-2,0,0,.,37*,.
COc1cccc(CN2CCSCC2)c1OC,-2,-2,4,0,.,107,.
CCOC(=O)N1CCC(NS(=O)(=O)c2cc(Br)cc3c2N(C(=O)CC)CC3)CC1,5,-1,14,3,66*,104,-18
CCCCn1c(=O)[nH]c2nc3cc(N)ccc3nc2c1=O,85*,5,-84,1,60*,90,7
CCOc1cccc(C2C(C(=O)c3ccc(C)o3)=C(O)C(=O)N2c2nccs2)c1 (stereo unspecified),15*,5,9,7,88*,110,71*
O=C(O)CC(NCc1ccco1)C(=O)OCCc1ccccc1 (stereo unspecified),-2,-1,2,0,-2,104,.
